Screening results from PubChem BioAssay.
Shown are actives, neighbours in structure and some others; about 6.8% of the full set was active somewhere.
Pf Dd2 inh = inhibitors of Plasmodium falciparum Dd2 growth; activity change, % at 10 µM; P. falciparum Dd2 growth, SYBR Green, 72 h; active compounds read low; 94,000 compounds, 2.3% hits; in the data active means activity change below about -80%; inconclusive means no clear call, values can overlap the other calls
T cruzi growth-1 = T. cruzi proliferation inhibition. AID 624255. inhibition, % at 8.34 µM. T. cruzi beta-gal in NIH3T3, GalScreen luminescence, 90 h. 77,000 compounds, 5.9% hits;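 active means mean inhibition above about 93%, with at least 55% of replicates each passing it, limit read from the data, passing the limit was not always enough; inconclusive means only one of those two conditions holds; inactive means neither condition holds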
C diff HTS = blocks growth of Clostridium difficile; 86,000 compounds, 0.25% hits; growth activity, negative = inhibition, % at 16 µg/mL (by protocol); Clostridium difficile clinical isolate growth, OD600, 24 h; active compounds read low;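 active means mean growth activity at or below -80% and every replicate also at or below -80%; inconclusive means mean at or below -80% but some replicate above -80%; inactive means mean growth activity above -80%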;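 further: 0% = DMSO wells and -100% = levofloxacin 16 µg/mL wells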
T cruzi growth-2 = inhibitors of T. cruzi proliferation; T. cruzi beta-gal in NIH3T3, GalScreen luminescence, 90 h; AID 651739; shares compounds with T cruzi growth-1; 5,600 compounds, 72% hits; inhibition, % at 8.35 µM;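 active means mean replicate inhibition above about 95% and at least 55% of replicates individually reaching it, limit read from the data; inconclusive means only one of the two criteria is met; inactive means neither criterion is met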
T cruzi growth-3 = inhibitors of T. cruzi proliferation. AID 651740. shares compounds with T cruzi growth-1. 5,600 compounds, 21% hits. T. cruzi beta-gal in NIH3T3, GalScreen luminescence, 90 h. inhibition, % at 2.09 µM;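 active means mean inhibition above about 95%, with at least 55% of replicates also reaching it, limit read from the data; inconclusive means meets just one of the two conditions; inactive means meets neither condition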;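 further: plate controls were neutral control median for no effect and positive control median for full effect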
NIH3T3 tox = kills mouse NIH/3T3 fibroblasts | cytotoxicity (signal decrease), % at 8.35 µM | NIH/3T3 viability, CellTiter-Glo ATP luminescence, 90 h | shares compounds with T cruzi growth-1 | 5,600 compounds, 14% hits | AID 651742;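 active means mean signal decrease across replicates above about 35% based on untreated-well scatter, with enough replicates individually passing, limit read from the data; inconclusive means no rule stated though some were filed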;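 further: 0% = median of neutral control wells and 100% = median of positive control wells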
NIH3T3 tox 2 = cytotoxicity in mouse NIH/3T3 fibroblasts; shares compounds with T cruzi growth-1; NIH/3T3 viability, CellTiter-Glo ATP luminescence, 90 h; inhibition, % at 24.9 µM; 5,600 compounds, 56% hits;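 active means mean loss of cell viability signal at or above a set limit, and enough replicates individually reaching it; inconclusive means meets only the mean limit or only the replicate share; inactive means meets neither condition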;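 further: 0% = median of neutral control wells and 100% = median of positive control wells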
The depositor's hits bear a star; ? = inconclusive; . = not tested or not shown.

SMILES	Pf Dd2 inh	T cruzi growth-1	C diff HTS	T cruzi growth-2	T cruzi growth-3	NIH3T3 tox	NIH3T3 tox 2
C[C@@H]1CN([C@H](C)CO)C(=O)c2cc(NC(=O)C3CCCCC3)ccc2O[C@H]1CN(C)Cc1ccc(-c2ccccc2)cc1	-10.3	?	.	107.8*	-4.9	3.7	39.2*
C[C@H](CO)N1C[C@H](C)[C@@H](CN(C)C(=O)Cc2ccccc2)OCCCC[C@H](C)Oc2ccc(NC(=O)CCC(F)(F)F)cc2C1=O	-4.7	21.6	-0.4	.	.	.	.
CC(C)CC#Cc1ccc2c(c1)O[C@H](CN(C)Cc1ccc3c(c1)OCO3)[C@@H](C)CN([C@@H](C)CO)S2(=O)=O	-62.6	65.1	23.4	.	.	.	.
C[C@H](CO)N1C[C@H](C)[C@@H](CN(C)Cc2ccc3c(c2)OCO3)OCCCC[C@H](C)Oc2ccc(N(C)C)cc2C1=O	30.7	.	-1.1	.	.	.	.
C[C@@H]1CCCCO[C@H](CN(C)S(=O)(=O)c2ccc(Cl)cc2)[C@@H](C)CN([C@@H](C)CO)C(=O)c2cc(NS(=O)(=O)c3ccc(Cl)cc3)ccc2O1	-68.5	.	-9.9	.	.	.	.
C[C@@H]1CN([C@H](C)CO)C(=O)c2cc(NS(=O)(=O)c3ccc(Cl)cc3)ccc2O[C@@H](C)CCCCO[C@H]1CN(C)C(=O)C1CCCCC1	-29.7	?	2.0	95.6*	61.1	19.0	100.3*
C[C@@H]1CCCCO[C@H](CN(C)C(=O)Nc2ccc(F)cc2)[C@@H](C)CN([C@@H](C)CO)C(=O)c2cc(NS(=O)(=O)c3ccccc3)ccc2O1	-75.8	96.6	-11.3	.	.	.	.
C[C@@H]1CN([C@H](C)CO)S(=O)(=O)c2ccc(C#Cc3ccccc3)cc2O[C@H]1CN(C)C(=O)C1CC1	-79.3	57.6	-16.0	.	.	.	.
OC[C@@H]1[C@H](c2ccc(-c3cccnc3)cc2)[C@H]2CN(Cc3ccccn3)CCCCN12	-15.7	108.6*	-4.8	97.5*	75.0	3.6	6.4
CN(C)CC#Cc1ccc([C@@H]2[C@H]3CN(C(=O)CN(C)C)CCCCN3[C@H]2CO)cc1	-27.3	22.7	13.9	.	.	.	.
C[C@H](CO)N1C[C@H](C)[C@@H](CN(C)Cc2ccc(Cl)c(Cl)c2)Oc2ccc(NC(=O)Cc3cn(C)c4ccccc34)cc2C1=O	-2.6	80.0	29.0	.	.	.	.
CCC(=O)N1CC2(C1)[C@H](c1ccc(-c3ccccc3)cc1)[C@@H](CO)N2C(C)=O	-10.9	.	-7.2	.	.	.	.
O=C(Nc1ccccc1F)N1CCCCN2[C@H](CO)[C@@H](c3ccc(C4=CCCCC4)cc3)[C@H]2C1	-54.5	102.8*	20.3	111.2*	73.2	38.6*	106.7*
C[C@@H]1CN([C@H](C)CO)C(=O)c2cc(C#Cc3ccccc3F)cnc2O[C@H]1CN(C)S(=O)(=O)c1ccccc1	-37.7	125.8*	-2.6	108.5*	86.6	?	34.5*
O=C(c1cccc(F)c1)N1CCCCN2[C@H](CO)[C@H](c3ccc(-c4cccnc4)cc3)[C@@H]2C1	0.6	?	-4.5	103.2*	94.5	-3.6	-17.2
C/C=C/c1ccc2c(c1)O[C@@H](CN(C)C(=O)Nc1cc(F)ccc1F)[C@@H](C)CN([C@H](C)CO)S2(=O)=O	-42.0	-12.4	10.5	.	.	.	.
COc1cccc(NC(=O)N2C[C@H](O)COC[C@H]3O[C@@H](CC(=O)NC4Cc5ccccc5C4)CC[C@@H]32)c1	12.9	109.3*	-4.1	-6.6	-42.3	-16.1	-4.2
CCNC(=O)C[C@H]1CC[C@@H]2[C@H](COc3ccc(NC(=O)C4CCCCC4)cc3C(=O)N2C)O1	10.9	-13.4	0.1	.	.	.	.
Cc1ccc(S(=O)(=O)N(C)C[C@@H]2OCCCC[C@H](C)Oc3ccc(NC(=O)Nc4ccc5c(c4)OCO5)cc3C(=O)N([C@H](C)CO)C[C@H]2C)cc1	-75.3	.	.	.	.	.	.
C[C@H](CO)N1C[C@H](C)[C@H](CN(C)S(=O)(=O)c2ccccc2F)Oc2cc(C#Cc3ccccc3)ccc2S1(=O)=O	-58.6	124.6*	17.1	109.8*	79.0	-1.1	-0.1
COc1ccc2c3c([nH]c2c1)[C@@H](CO)N(Cc1ccncc1)CC31CN(CC2CCOCC2)C1	-67.8	.	0.4	.	.	.	.
CCCC#Cc1ccc2c(c1)O[C@@H](CN(C)Cc1ccncc1)[C@@H](C)CN([C@@H](C)CO)S2(=O)=O	-41.3	113.5*	8.0	101.9*	96.2*	26.2	99.9*
CC(C)C#Cc1ccc2c(c1)O[C@H](CN(C)Cc1cccnc1)[C@H](C)CN([C@@H](C)CO)S2(=O)=O	-28.5	104.0*	-0.3	98.0*	55.6	?	65.3*
C[C@@H]1CN([C@H](C)CO)S(=O)(=O)c2ccc(Br)cc2O[C@H]1CN(C)Cc1cccnc1	-21.2	.	3.4	.	.	.	.
C[C@H]1CN([C@@H](C)CO)C(=O)Cc2cc(NS(=O)(=O)c3ccc(F)cc3)ccc2O[C@@H]1CN(C)Cc1ccc(C(F)(F)F)cc1	7.2	94.8	26.7	.	.	.	.
SMILES	Pf Dd2 inh	T cruzi growth-1	C diff HTS	T cruzi growth-2	T cruzi growth-3	NIH3T3 tox	NIH3T3 tox 2
C[C@@H]1CN([C@H](C)CO)C(=O)c2cc(C#CCN(C)C)cnc2O[C@@H]1CN(C)C(=O)c1cccc(F)c1	29.2	-9.6	1.6	.	.	.	.
C[C@@H]1CCCCO[C@H](CN(C)Cc2ccncc2)[C@H](C)CN([C@@H](C)CO)C(=O)c2cc(NC(=O)C3CCCCC3)ccc2O1	-9.6	89.6	-4.8	.	.	.	.
N#C[C@@H]1[C@H](c2ccc(C#Cc3cccc(F)c3)cc2)[C@@H](CO)N1C(=O)C1CCC1	-42.8	106.6*	-13.9	102.7*	107.9*	-7.1	79.8*
COc1ccc(-c2cnc3c(c2)C(=O)N([C@H](C)CO)C[C@H](C)[C@H](CN(C)S(=O)(=O)c2cccc(OC)c2)O3)cc1	-73.9	49.9	-0.6	.	.	.	.
CN(C)C(=O)C[C@H]1C=C[C@H](NC(=O)NC2CCCC2)[C@@H](CO)O1	6.7	.	-2.1	.	.	.	.
C[C@@H]1CCCCO[C@@H](CN(C)Cc2ccc(C(F)(F)F)cc2)[C@@H](C)CN([C@H](C)CO)C(=O)c2cc(NC(=O)Nc3ccc(C(F)(F)F)cc3)ccc2O1	62.2	98.5*	4.2	111.6*	104.7*	18.0	6.4
C[C@@H]1CN([C@H](C)CO)C(=O)c2cc(C#Cc3ccccc3F)cnc2O[C@H]1CN(C)S(C)(=O)=O	-29.2	64.1	.	.	.	.	.
COc1ccc(C#Cc2cnc3c(c2)C(=O)N([C@H](C)CO)C[C@@H](C)[C@@H](CN(C)C(=O)c2ccccc2F)O3)cc1	-72.5	67.5	-5.7	.	.	.	.
CCCC#Cc1ccc2c(c1)O[C@H](CN(C)Cc1ccc3c(c1)OCO3)[C@H](C)CN([C@H](C)CO)S2(=O)=O	?	129.8*	13.3	100.2*	109.5*	6.2	104.3*
CC(C)NC(=O)Nc1cccc2c1O[C@@H](CN(C)CC1CCCCC1)[C@@H](C)CN([C@H](C)CO)C2=O	-0.2	-19.4	5.0	.	.	.	.
C[C@@H]1CN([C@@H](C)CO)S(=O)(=O)c2ccc(-c3cccc(F)c3)cc2O[C@@H]1CN(C)S(=O)(=O)c1ccc(F)cc1	1.1	119.8	7.3	.	.	.	.
C[C@@H]1CN([C@H](C)CO)C(=O)c2cc(NC(=O)C3CCCCC3)ccc2O[C@@H](C)CCCCO[C@@H]1CN(C)Cc1ccc(C(=O)O)cc1	2.7	-7.5	-5.7	.	.	.	.
